# Compounds without any hit were thinned out: in the full panel of roughly 79,000, 15% have a hit. Values without a mark were called inactive. The source made the active and inactive calls. No stated cut-off is given here; in the data, active means growth inhibition above about 70%; inactive means the rest.
# What was measured:
# [1] = NCI Yeast Anticancer Drug Screen. Data for the rad50 strain (AID 155);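 further: 0% = growth of vehicle-only cultures of the same strain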; conditions: S. cerevisiae rad50 strain growth inhibition, stronger effect = higher value
# Outline: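 Cells are treated with compound, grown, and their growth is then scored against vehicle-only cultures of the same repair-deficient yeast strain.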
# [2] = NCI Yeast Anticancer Drug Screen. Data for the mec2-1 strain (AID 157); conditions: S. cerevisiae mec2-1 strain, stronger effect = higher value
# Outline: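 mec2-1 yeast strain, carrying an alteration in DNA damage repair or cell cycle control, was exposed to compounds; growth inhibition was measured relative to vehicle-treated controls.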
# [3] = NCI Yeast Anticancer Drug Screen. Data for the sgs1 mgt1 strain (AID 161);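 further: 0% = growth of cultures given vehicle only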; conditions: S. cerevisiae sgs1 mgt1 strain, stronger effect = higher value
# Outline: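 This yeast growth screen uses a strain with defined DNA-repair lesions; compound-treated growth is compared with vehicle-treated growth.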
# [4] = NCI Yeast Anticancer Drug Screen. Data for the cln2 rad14 strain (AID 165);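 further: 0% = growth equal to vehicle treated cultures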; conditions: S. cerevisiae cln2 rad14 strain, stronger effect = higher value
# Outline: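 Yeast carrying cln2 and rad14 alterations (cell cycle control and DNA damage repair) were exposed to compounds. Growth inhibition was measured against vehicle-treated controls.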
# [5] = NCI Yeast Anticancer Drug Screen. Data for the bub3 strain (AID 167); conditions: S. cerevisiae bub3 mutant strain, stronger effect = higher value
# Outline: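 Part of a panel of yeast mutants defective in DNA damage repair or cell cycle regulation. Each strain is grown with compound, and inhibition is calculated relative to solvent-treated cultures.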
# [6] = NCI Yeast Anticancer Drug Screen. Data for the mlh1 rad18 strain (AID 175); conditions: S. cerevisiae mlh1 rad18 strain growth inhibition, stronger effect = higher value
# Outline: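 Growth inhibition of the yeast strain was measured after compound exposure and expressed relative to vehicle-treated controls. The strain carries defined defects in DNA damage repair.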
# [7] = at 5.0 µM (retest, dose inferred, filed as 0.5)
# [8] = at 50.0 µM (retest, dose inferred, filed as 5.0)
SMILES,"growth inhibition [1, 7]","growth inhibition [1, 8]",growth inhibition ([1]; at 50.0 µM),"growth inhibition [2, 7]","growth inhibition [2, 8]",growth inhibition ([2]; at 50.0 µM),"growth inhibition [3, 7]","growth inhibition [3, 8]",growth inhibition ([3]; at 50.0 µM),"growth inhibition [4, 7]","growth inhibition [4, 8]",growth inhibition ([4]; at 50.0 µM),"growth inhibition [5, 7]","growth inhibition [5, 8]",growth inhibition ([5]; at 50.0 µM),"growth inhibition [6, 7]","growth inhibition [6, 8]",growth inhibition ([6]; at 50.0 µM)
CC1(C)C2CCC([CH2][Hg][Cl])C1C2 (centres undefined),99% (active),98% (active),98.8% (active),100% (active),95% (active),99.2% (active),100% (active),97% (active),99.2% (active),99% (active),98% (active),99% (active),99% (active),98% (active),99.3% (active),100% (active),98% (active),99% (active)
COc1cc(/C=C/c2ccc(OC)c(O)c2)cc(OC)c1,0%,96% (active),98.3% (active),-4%,98% (active),99.2% (active),5%,98% (active),98.9% (active),-14%,97% (active),98.2% (active),-4%,98% (active),98.2% (active),-3%,97% (active),98.9% (active)
Oc1c(Cl)c(Cl)cc(Cl)c1Cl,8%,90% (active),23.5%,7%,97% (active),68.9%,34%,95% (active),61.1%,-27%,94% (active),79.8% (active),13%,92% (active),48.3%,-6%,92% (active),61.8%
Cc1[cH-]c(=O)n(-c2ccccc2)n1.[Au+].[Au].c1ccc([PH+](c2ccccc2)c2ccccc2)cc1.c1ccc([PH+](c2ccccc2)c2ccccc2)cc1,27%,65%,88.8% (active),32%,96% (active),90.3% (active),33%,93% (active),91.5% (active),18%,65%,88.7% (active),19%,87% (active),89.4% (active),35%,79% (active),83% (active)
COC(=O)[CH2][Sn]([CH2]C(=O)OC)([CH]1CCCCC1)[CH]1CCCCC1,3%,65%,98.4% (active),-3%,45%,97.2% (active),2%,69%,99.2% (active),5%,33%,98% (active),1%,59%,97.2% (active),2%,48%,98.5% (active)
CC1=CC2CC(C)=C(CC[C@]3(C)CC[C@H]([C@@H](C)C(=O)O)OO3)C(C)(C)C2CC1 (some centres undefined),41%,98% (active),91.7% (active),59%,99% (active),93.8% (active),69%,99% (active),93% (active),41%,98% (active),91.2% (active),52%,98% (active),92.2% (active),60%,98% (active),91.4% (active)
Cc1ccc(NCc2ccccc2)cc1[As](=O)(O)O,-1%,97% (active),47%,-2%,96% (active),12.9%,-4%,67%,8.3%,-5%,94% (active),-16.8%,-2%,99% (active),41.5%,-1%,99% (active),66.3%
NCCNCCNCCNCCN (tested in a mixture with another compound),0%,1%,90.3% (active),-35%,0%,25.8%,0%,2%,52.9%,2%,4%,35.8%,-1%,-5%,80% (active),0%,2%,62.5%
CC(=O)[O-].O=[N+]([O-])c1ccc([O-])c(C=NCCN=Cc2cc([N+](=O)[O-])ccc2[O-])c1.[Mn+3],15%,96% (active),91.8% (active),-2%,98% (active),79.2% (active),10%,93% (active),91.6% (active),19%,95% (active),48.2%,1%,94% (active),88.5% (active),12%,97% (active),93.3% (active)
CC[PH+](CC)CC.[Cl][Au],98% (active),98% (active),89.8% (active),99% (active),99% (active),91.4% (active),97% (active),98% (active),91.3% (active),92% (active),99% (active),90.8% (active),99% (active),99% (active),89.8% (active),94% (active),99% (active),90.8% (active)
C[C@]12CC[C@H](OC3OC(CO)C(O)C(O)C3O)C[C@H]1CC[C@@H]1[C@@H]2CC[C@]2(C)[C@@H](C3=CCOC3=O)CC[C@]12O (some centres undefined),7%,4%,-11.2%,6%,-2%,-6.9%,-17%,-2%,6.4%,-11%,-35%,13.1%,-22%,7%,-38.5%,6%,21%,49.6%
O=C(c1ccc2ccccc2c1)N1CC1,-27%,23%,71.8% (active),-6%,-12%,-1.65%,-14%,5%,41.8%,-12%,57%,66.5%,2%,54%,58.9%,-24%,52%,63.2%
O=[N+]([O-])c1ccc(C(Br)Br)cc1,93% (active),99% (active),99.6% (active),74% (active),99% (active),99.6% (active),79% (active),99% (active),99.7% (active),70% (active),99% (active),98.6% (active),74% (active),99% (active),99.5% (active),97% (active),99% (active),99.5% (active)
O=C(O)c1ccc([Se][Se]c2ccc(C(=O)O)cc2)cc1,63%,97% (active),89.9% (active),39%,98% (active),92.8% (active),58%,99% (active),93.3% (active),33%,94% (active),91.5% (active),41%,99% (active),91.2% (active),67%,97% (active),91.1% (active)
COC12c3c(C)cc(O)c4c(=O)occ(c34)C(=O)C1C13COC(=O)c4c(O)cc(C)c(c41)C(=O)C2C3OC(C)=O (centres undefined),45%,99% (active),91.4% (active),32%,100% (active),93% (active),69%,99% (active),92.7% (active),63%,100% (active),91.9% (active),71% (active),100% (active),91.1% (active),36%,99% (active),91.9% (active)
[Cl][Hg][c]1ccc(Cl)s1,99% (active),99% (active),99.2% (active),100% (active),99% (active),99.2% (active),100% (active),100% (active),99% (active),99% (active),99% (active),99% (active),100% (active),100% (active),99.3% (active),99% (active),99% (active),98.6% (active)
OC(CN(CCCl)CCCl)C(O)C(O)C(O)CN(CCCl)CCCl (centres undefined),6%,81% (active),77.6% (active),9%,59%,24%,-4%,33%,30.2%,-6%,50%,82.1% (active),-7%,11%,-12.1%,35%,95% (active),82.1% (active)
Oc1c(Cl)cc(Cl)c2ccccc12.[Cu+2],-5%,91% (active),99.3% (active),-34%,77% (active),99.1% (active),-5%,91% (active),99.2% (active),-1%,32%,98.7% (active),-2%,93% (active),99.5% (active),0%,93% (active),99.2% (active)

# Reference: PubChem BioAssay (NCI)
